Reference: PubChem BioAssay (NCI)
Compounds without any hit were thinned out: in the full panel of roughly 79,000, 15% have a hit. Calls of active or inactive are those of the source. Cut-off read from the data, not from the text of the source: active = growth inhibition above about 70%; inactive = the rest.

Legend:
[1] = NCI Yeast Anticancer Drug Screen. Data for the rad52 strain (AID 147);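 note: 0% = growth of vehicle-treated control cultures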; details: S. cerevisiae rad52 mutant growth inhibition, active compounds read high
How it was run: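 Here a repair-compromised yeast strain receives each compound; its growth is then quantified and normalised to vehicle-only controls.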

[2] = NCI Yeast Anticancer Drug Screen. Data for the wt1 strain (AID 149);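 note: 0% = growth of vehicle-treated wt1 cultures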; details: S. cerevisiae wt1 strain (SPY 50644) growth inhibition, active compounds read high
How it was run: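 Each compound is tested on wt1 yeast and the loss of growth versus vehicle gives the inhibition value.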

[3] = NCI Yeast Anticancer Drug Screen. Data for the rad50EPP+ strain (AID 151);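 note: 0% = growth of vehicle-treated control cultures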; details: S. cerevisiae rad50 mutant strain, active compounds read high
How it was run: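 Read-out is yeast growth inhibition relative to vehicle; cells used were the rad50EPP+ strain.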

[4] = NCI Yeast Anticancer Drug Screen. Data for the mgt1 strain (AID 153); details: S. cerevisiae mgt1 mutant growth inhibition, active compounds read high
How it was run: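 Measured: inhibition of mgt1 yeast growth by compound, normalized to vehicle-treated cultures.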

[5] = NCI Yeast Anticancer Drug Screen. Data for the rad50 strain (AID 155);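 note: 0% = growth of vehicle-only cultures of the same strain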; details: S. cerevisiae rad50 strain growth inhibition, active compounds read high
How it was run: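 Vehicle-treated cultures provide the reference for the growth inhibition reported for compound-exposed, repair-deficient yeast.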

[6] = NCI Yeast Anticancer Drug Screen. Data for the mec2-1 strain (AID 157); details: S. cerevisiae mec2-1 strain, active compounds read high
How it was run: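 Using mec2-1 yeast: add compound, measure growth, express inhibition versus vehicle-treated cultures.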

[7] = NCI Yeast Anticancer Drug Screen. Data for the rad14 strain (AID 159);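 note: 0% = growth of vehicle-treated control cultures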; details: S. cerevisiae rad14 strain growth inhibition, active compounds read high
How it was run: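 Inhibition of growth is reported for a repair-deficient yeast mutant following compound treatment, calculated relative to cultures that received vehicle.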

[8] = NCI Yeast Anticancer Drug Screen. Data for the sgs1 mgt1 strain (AID 161);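 note: 0% = growth of cultures given vehicle only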; details: S. cerevisiae sgs1 mgt1 strain, active compounds read high
How it was run: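 Growth of a repair-deficient yeast mutant was monitored after compound treatment and expressed as inhibition relative to vehicle-treated cultures.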

[9] = NCI Yeast Anticancer Drug Screen. Data for the CLN2oe strain (AID 163);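 note: 0% = growth of vehicle-only control cultures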; details: S. cerevisiae CLN2oe strain, active compounds read high
How it was run: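 Whole-cell yeast growth assay. A strain engineered for altered cell-cycle control received compound, and inhibition relative to vehicle-treated cultures was recorded.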

[10] = NCI Yeast Anticancer Drug Screen. Data for the bub3 strain (AID 167); details: S. cerevisiae bub3 mutant strain, active compounds read high
How it was run: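 Mutant yeast screening strain plus compound; vehicle-treated cultures serve as the 0% inhibition reference.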

[11] = NCI Yeast Anticancer Drug Screen. Data for the wt2 strain (AID 169); details: S. cerevisiae wt2 strain growth inhibition, active compounds read high
How it was run: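 Treated yeast vs. vehicle-treated yeast: growth inhibition determined.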

[12] = NCI Yeast Anticancer Drug Screen. Data for the mlh1 strain (AID 171);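 note: 0% = growth of vehicle-treated control cultures of the same strain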; details: S. cerevisiae mlh1 strain growth inhibition, active compounds read high
How it was run: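 A yeast strain with a defined genetic lesion serves as the test organism. Cultures receive compound or vehicle, and growth is measured.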

[13] = NCI Yeast Anticancer Drug Screen. Data for the sgs1 strain (AID 173);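 note: 0% = growth of vehicle-only control cultures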; details: S. cerevisiae sgs1 mutant, active compounds read high
How it was run: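 A genetically defined yeast mutant is incubated with the test compound, and its growth is compared to that of the same strain given vehicle.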

[14] = NCI Yeast Anticancer Drug Screen. Data for the mlh1 rad18 strain (AID 175); details: S. cerevisiae mlh1 rad18 strain growth inhibition, active compounds read high
How it was run: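 Steps: expose repair-defective yeast to compound; measure growth; express inhibition against vehicle-treated controls.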

[15] = NCI Yeast Anticancer Drug Screen. Data for the rad18 strain (AID 177); details: S. cerevisiae rad18 mutant growth inhibition, active compounds read high
How it was run: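 Measured value is growth inhibition of a yeast strain bearing a DNA repair alteration, referenced to vehicle-treated cells.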

[16] = at 5.0 µM (retest, dose inferred, filed as 0.5)
[17] = at 50.0 µM (retest, dose inferred, filed as 5.0)

Measured: growth inhibition

COc1ccccc1C(=O)OCC1CCCN2CCCCC12 (stereo not given)
active: [1]; at 33.0 µM 76% | [1]; at 100.0 µM 97% | [2]; at 33.0 µM 76% | [2]; at 100.0 µM 98% | [3]; at 11.0 µM 80% | [3]; at 33.0 µM 97% | [3]; at 100.0 µM 98% | [4]; at 11.0 µM 73% | [4]; at 33.0 µM 91% | [4]; at 100.0 µM 98% | [5]; at 33.0 µM 97% | [5]; [17] 99% | [5]; at 50.0 µM 90.7% | [5]; at 100.0 µM 97% | [6]; [17] 99% | [6]; at 50.0 µM 93% | [6]; at 100.0 µM 98% | [7]; at 11.0 µM 77% | [7]; at 33.0 µM 98% | [7]; at 100.0 µM 99% | [8]; at 50.0 µM 91.6% | [9]; at 100.0 µM 95% | [10]; at 33.0 µM 97% | [10]; [17] 91% | [10]; at 50.0 µM 90.8% | [10]; at 100.0 µM 97% | [11]; at 11.0 µM 94% | [11]; at 33.0 µM 96% | [11]; at 100.0 µM 98% | [12]; at 11.0 µM 73% | [12]; at 33.0 µM 91% | [12]; at 100.0 µM 98% | [13]; at 100.0 µM 98% | [14]; [17] 99% | [14]; at 50.0 µM 90.3% | [15]; at 33.0 µM 95% | [15]; at 100.0 µM 97%
inactive: [1]; at 1.2 µM 22% | [1]; at 3.7 µM 8% | [1]; at 11.0 µM 57% | [2]; at 1.2 µM 0% | [2]; at 3.7 µM -7% | [2]; at 11.0 µM 7% | [3]; at 1.2 µM 4% | [3]; at 3.7 µM -3% | [4]; at 1.2 µM 23% | [4]; at 3.7 µM 15% | [5]; at 1.2 µM 8% | [5]; at 3.7 µM 8% | [5]; [16] 21% | [5]; at 11.0 µM 68% | [6]; at 1.2 µM 0% | [6]; at 3.7 µM -6% | [6]; [16] 53% | [6]; at 11.0 µM 0% | [6]; at 33.0 µM 56% | [7]; at 1.2 µM 10% | [7]; at 3.7 µM 17% | [8]; [16] -17% | [8]; [17] 40% | [9]; at 1.2 µM 8% | [9]; at 3.7 µM -1% | [9]; at 11.0 µM -12% | [9]; at 33.0 µM 63% | [10]; at 1.2 µM -9% | [10]; at 3.7 µM -20% | [10]; [16] 7% | [10]; at 11.0 µM 31% | [11]; at 1.2 µM -18% | [11]; at 3.7 µM -5% | [12]; at 1.2 µM 23% | [12]; at 3.7 µM 15% | [13]; at 1.2 µM 10% | [13]; at 3.7 µM -15% | [13]; at 11.0 µM 62% | [13]; at 33.0 µM 63% | [14]; [16] 60% | [15]; at 1.2 µM -5% | [15]; at 3.7 µM -21% | [15]; at 11.0 µM 35%

O=C1c2ccccc2-c2nc3ccccc3nc21
inactive: [1]; at 1.2 µM -27% | [1]; at 3.7 µM -30% | [1]; at 11.0 µM -10% | [2]; at 1.2 µM -20% | [2]; at 3.7 µM -17% | [2]; at 11.0 µM -11% | [2]; at 33.0 µM 33% | [2]; at 100.0 µM 66% | [3]; at 1.2 µM 3% | [3]; at 3.7 µM 28% | [4]; at 1.2 µM -50% | [4]; at 3.7 µM -43% | [4]; at 11.0 µM -26% | [4]; at 33.0 µM -1% | [4]; at 100.0 µM 61% | [5]; at 1.2 µM -6% | [5]; at 3.7 µM -15% | [5]; at 11.0 µM 0% | [5]; at 50.0 µM -20.6% | [6]; at 1.2 µM -79% | [6]; at 3.7 µM -54% | [6]; at 11.0 µM -41% | [6]; at 33.0 µM 50% | [6]; at 50.0 µM -35.1% | [6]; at 100.0 µM 67% | [7]; at 1.2 µM -43% | [7]; at 3.7 µM -39% | [7]; at 11.0 µM -31% | [7]; at 33.0 µM 15% | [7]; at 100.0 µM 46% | [8]; [16] -21% | [8]; [17] 25% | [8]; at 50.0 µM -24.4% | [9]; at 1.2 µM -38% | [9]; at 3.7 µM -18% | [9]; at 11.0 µM -39% | [9]; at 33.0 µM -9% | [9]; at 100.0 µM 34% | [10]; at 1.2 µM -19% | [10]; at 3.7 µM -13% | [10]; [16] 21% | [10]; at 11.0 µM -11% | [10]; at 33.0 µM 46% | [10]; [17] 39% | [10]; at 50.0 µM -14.2% | [10]; at 100.0 µM 66% | [11]; at 1.2 µM -25% | [11]; at 3.7 µM -22% | [11]; at 11.0 µM -10% | [11]; at 33.0 µM 28% | [11]; at 100.0 µM 61% | [12]; at 1.2 µM -31% | [12]; at 3.7 µM -30% | [12]; at 11.0 µM -25% | [12]; at 33.0 µM -1% | [12]; at 100.0 µM 61% | [13]; at 1.2 µM -48% | [13]; at 3.7 µM -57% | [13]; at 11.0 µM -57% | [13]; at 33.0 µM -19% | [13]; at 100.0 µM 36% | [14]; at 50.0 µM 66.7% | [15]; at 1.2 µM -47% | [15]; at 3.7 µM -38% | [15]; at 11.0 µM -28% | [15]; at 33.0 µM 12% | [15]; at 100.0 µM 58%
active: [1]; at 33.0 µM 90% | [1]; at 100.0 µM 91% | [3]; at 11.0 µM 79% | [3]; at 33.0 µM 95% | [3]; at 100.0 µM 81% | [5]; [16] 80% | [5]; at 33.0 µM 85% | [5]; [17] 97% | [5]; at 100.0 µM 83% | [6]; [16] 83% | [6]; [17] 98% | [14]; [16] 84% | [14]; [17] 99%
